Tgondii IFNg – T. gondii growth inhibition with IFN-gamma, primary screen, cell-based. Toxoplasma gondii growth in IFN-gamma-treated host cells; stronger effect = lower value. AID 1259416, 2018. hit rate 3.8% among 69,000. activity change, negative = inhibition, % (test concentration not listed); in the data active = activity change below about -70%, passing the limit was not always enough;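 note: host cells are HeLa cells infected with Toxoplasma gondii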
* marks the source's active call; other numbers are inactive results; i = inactive; ! = not active in a repeat. This excerpt belongs to a sample that is enriched for hits.

SMILES	Tgondii IFNg
CCc1ccc(NC(=O)N2CCC3(CC2)Nc2cc(F)ccc2-n2cccc23)cc1	i
CCCCN(Cc1ccco1)S(=O)(=O)c1ccc2[nH]c(=O)ccc2c1	33.0
CCCCCC#CC(=O)Nc1nc2cc(C)c(C)cc2[nH]1	84.0
CCOc1ccc(-c2nc(Cn3nnc(C(=O)Nc4cccc(Cl)c4)c3C)c(C)o2)cc1	27.3
Fc1cccc(CNc2nc(-c3nnc(-c4ccc(Cl)cc4)o3)nc3ccccc23)c1	90.3
CC(C)c1cc(Cn2nc(C3CCCNC3)n(-c3ccccc3)c2=O)on1 (stereo not drawn)	3.6
CC(=O)Nc1ccc(Cl)c(C(=O)NC(C)c2ncn[nH]2)c1 (stereo not drawn)	57.3
CCCS(=O)(=O)Nc1ccc(F)c(C(=O)c2c[nH]c3ncc(-c4ccc(Cl)cc4)cc23)c1F	-78.6*
CC(C)(C(N)=O)c1ccc(-c2cc(N)nc3[nH]ccc23)cc1	19.1
Fc1ccc(-c2nnc(-c3nc(NCc4ccco4)c4ccccc4n3)o2)cc1	-85.6*
O=C(NCc1cncc2c1CCN(Cc1cccc(F)c1)C2)C1CC1	-56.2
Cc1cccc(C(=O)NCCc2csc(-c3cccc(F)c3)n2)c1	-74.6*
NC(=O)c1csc(-c2cc(NC3CCCC3)nc3[nH]ccc23)n1	-76.4*
S=C(CCC(=S)Nc1ccc(Cl)cc1)Nc1ccc(Cl)cc1	-15.0
CCOC(=O)CC(=O)Cc1nc(N)nc(Nc2ccc(C)c(C)c2)n1	-9.8
COc1ccc(-c2nc(Nc3ccc(F)c(Cl)c3)c3ccccc3n2)cc1	-31.8
CCN(CC)c1ncnc2c1cnn2CC(=O)Nc1ccc(OC)cc1	89.2
CCOC(=O)CNc1nc(C(C)(C)C)nc2c1cnn2C	-3.5
COc1cc(CCC(=O)N2CCCC[C@@H]3[C@H]2[C@@H](c2ccccc2)CCN3C)on1	26.8
O=C1CC(c2cccc(Br)c2)c2cc3c(cc2N1)CCC3 (stereo not drawn)	-83.1*
C=CCn1c(SCC(=O)OCC)nc2sc3c(c2c1=O)CC(C)(C)OC3	-7.3
CCc1ccccc1S(=O)(=O)N1CCc2nc(CNC(=O)C3CCC3)n(C)c2C1	-83.6*
O=S1(=O)CCC(NCc2ccco2)C1 (stereo not drawn)	34.2
CCN1C(=O)CCc2cc(NS(=O)(=O)c3c(C)cccc3Cl)ccc21	-48.1
Cc1nnc(SCC2=C(C(=O)O)N3C(=O)[C@@H](N)[C@H]3SC2)s1	3.6
SMILES	Tgondii IFNg
Cc1nc(-c2ccccc2)nc2c1CCN(c1ncc(F)cn1)CC2	-12.7
O=C(CSc1ccc(Cl)cc1)Nc1ccc2[nH]c(=O)[nH]c2c1	19.4
CC(=O)NCc1nnc2n1CCNCC2	6.8
Cc1ccc(C)c(S(=O)(=O)N2CCC3(CC2)Nc2ccc(C)c(C)c2-n2cccc23)c1	14.8
CCC(NC(=O)c1cccc(F)c1OC)c1cccs1 (stereo not drawn)	-0.6
CCN(CC)S(=O)(=O)c1ccc2c(c1)N(Cc1nc(-c3ccccc3C)oc1C)C(=O)CS2	-77.5*
Cc1cc(C)cc(S(=O)(=O)Nc2ccc3c(c2)CCC(=O)N3CC(C)C)c1	-39.5
COc1ccc(CCNC(=O)c2nc(-c3cccc(F)c3)n3c2CCCCC3)cc1OC	-115.2*
COCc1cc(CN2CCC3(CC2)C(=O)NCCN3C)ccc1OC	8.2
COc1ccc(-c2nc(C)c(CCNC(=O)C(=O)Nc3ccccc3)s2)cc1	0.6
CC(NC(=O)c1cc(-c2ccc(F)cc2)no1)c1nc2ccccc2n1C(C)C (stereo not drawn)	-10.4
Cc1oc(-c2ccccc2)nc1CN1C(=O)C(O)(c2ccccc2)c2ccccc21 (stereo not drawn)	-35.6
CCC(=O)N1CCC2(COCc3c(C)nc(N(C)C)nc32)C1 (stereo not drawn)	-2.6
O=C(NCc1cccnc1N1CCOCC1)c1cn(CC2CCCNC2)nn1 (stereo not drawn)	-50.1
Cc1nc(N2CCCC2)sc1C(=O)NCCS(=O)(=O)c1ccc(F)cc1	1.3
CCCCOc1ccc(C(=O)NCCc2csc(-c3ccc(OC)cc3)n2)cc1	-109.7*
O=C(Nc1csc(Cc2c(Cl)cccc2Cl)n1)NN1CCOCC1	-38.2
CC(=O)O[C@@H]1CC2C(C)(C)C(=O)C=C[C@]2(C)C2CC[C@@]3(C)[C@H](c4ccoc4)OC(=O)[C@H]4O[C@]43[C@@]21C (stereo partly drawn)	16.1
CCc1ccc(S(=O)(=O)N2CCC3(CC2)Nc2ccc(Cl)cc2-n2cccc23)cc1	11.6
Cc1ccc(S(=O)(=O)N(C)C[C@@H]2Oc3cc(C#CC4CCCC4)ccc3S(=O)(=O)N([C@@H](C)CO)C[C@@H]2C)cc1	-113.7*
CN(C)CCOCc1ncn2c1CN(Cc1ccco1)CC2	3.3
COc1cccc(-c2ccc3c(c2)O[C@H](CN(C)Cc2cccnc2)[C@H](C)CN([C@@H](C)CO)S3(=O)=O)c1	-38.9
c1ccc(COc2cccc(-c3nccn3Cc3cccnc3)c2)nc1	-4.4
CCn1c(-c2cc(NC(=O)c3cncc(Br)c3)n[nH]2)cc2ccc(OC)cc21	-84.9*
Cc1noc(C)c1NC(=O)Nc1ccc2c(c1)C(=O)N([C@@H](C)CO)C[C@@H](C)[C@@H](CN(C)S(=O)(=O)c1cccs1)OCCCC[C@H](C)O2	i
SMILES	Tgondii IFNg
O=C(O)CCc1nc2cc3c(cc2[nH]1)OCCO3	33.1
N#Cc1cc2cc3c(cc2nc1NCCNC(=O)Cc1ccccc1)OCO3	22.3
O=C(C1CC1)N1CCc2c(ncnc2NCc2cnc3ccccn23)C1	5.5
COc1ccc(C(=O)/C=C/c2ccc(OC(=O)c3cc(OC)c(OC)c(OC)c3)cc2)cc1	-24.8
Nc1c(C(=O)N2CCOCC2)sc2nc3c(cc12)CCCCC3	7.0
Cc1cc(C2CCCN2C(=O)c2ccc(Cn3nc(C)cc3C)cc2)on1 (stereo not drawn)	-1.6
Clc1ccc(CNc2nc(SCc3ccc(Cl)cc3)nc3ccccc23)cc1	-48.1
O=c1c(=O)n2c(nn1CN1CCCCC1)sc1ccccc12	13.0
CCOC(=O)c1c[nH]c2ccc(OC)cc2c1=O	-87.8*
Cc1cccc(NC(=O)Nc2ccc(C)c(Cl)c2)n1	-31.0
COc1ccc(-c2nc3c(s2)CN(S(=O)(=O)c2ccccc2C)CC3)cc1OC	-93.8*
CC1CCN(c2ccc(C(C)NC(=O)c3ccc(-n4cnnc4)cc3Cl)cc2)CC1 (stereo not drawn)	-11.1
O=C1c2cccc(O)c2C(=O)c2c(O)cc(CO)cc21	-62.4
CCOc1ccc(N(Cc2nc(-c3ccc(OC)cc3)oc2C)S(=O)(=O)c2ccccc2)cc1	8.4
Cc1ccc(-c2nc(NC(=O)c3cncc(-c4cccs4)c3)sc2C)cc1Cl	-21.4
COc1ccc(CSc2nc(C)cc(C)c2C#N)cc1	-20.7
Cc1cc(-c2cccc3cnccc23)cnc1N	-69.9
Cc1nnc(-c2cccc(-c3ccc4c(c3)OCCO4)c2)o1	56.8
NC(=O)N/N=C/c1ccc(Oc2ccc(F)cc2)cc1	19.1
CCC(=O)Nc1cccc(C(=O)N2CCC[C@H]2CO)c1	5.2
O=C(O)C1CC(N2CCCC2)CCN1C(=O)c1ccc(F)cc1 (stereo not drawn)	-20.3
CCN1C(=O)CCc2cc(NC(=O)/C=C/c3ccccc3)ccc21	-82.6*
Cc1nc2c(n1C)CN(C(=O)Cc1ccc(F)cc1)CC2	66.7
c1ccc2c(N3CCN(Cc4cccc5nccnc45)CC3)ncnc2c1	-17.4

Screens (PubChem BioAssay)
